Screening results from PubChem BioAssay.
FMDV antiviral: antivirals against foot and mouth disease virus. Potency, µM (titrated, usually from 57.9 µM), for the others: at the highest dose activity change, negative = inhibition, hits mostly inhibitors. actives 1.2% (n = 410,000). AID 1159524. FMDV antiviral cell-based qHTS; calls by dose curve; tested in HEK293T cells; further: read-out not given here; potency means the concentration at half of the fitted maximal effect; nearly all actives have a fitted effect of over 45% in size
Vaccinia mCherry: inhibitors of vaccinia virus infection (mCherry reporter signal); Vaccinia virus mCherry reporter infection, fluorescence; Potency, µM (series often up to 36.5 µM), inactives show at the highest dose activity change, negative = inhibition, most hits filed as inhibitors; actives 0.63% (n = 310,000); calls by dose curve; tested in A549 cells; further: potency means the concentration at half of the fitted maximal effect; nearly all actives have a fitted effect of over 35% in size
HCMV inh: human cytomegalovirus inhibition. actives 4.5% (n = 410,000). activity change, negative = inhibition, % at 57.5 µM. HFF cells, HCMV-luciferase reporter, 72 h; active compounds read low; in the data active means activity change below about -60%; inconclusive means no clear call, values can overlap the other calls; inactive means above about -39%
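Compounds were evaluated in HFFs infected with an HCMV luciferase reporter virus (MOI 1 PFU/cell). Luciferase in lysates collected 72 h post infection served as the replication measure.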
Vaccinia Venus: vaccinia inhibition (Venus reporter); Vaccinia virus Venus reporter expression, fluorescence; Potency, µM (top dose mostly 36.5 µM), for inactives: at the highest dose activity change, negative = inhibition, usual class: inhibitors; actives 0.46% (n = 330,000); AID 720580; calls by dose curve; tested in A549 cells; further: potency means the concentration at half of the fitted maximal effect; nearly all actives have a fitted effect of over 30% in size
LASV entry inh: blocks Lassa virus binding to or entry into cells | Lassa virus pseudotype entry inhibition, cell reporter | Potency, µM (doses to about 37.9 µM), without a hit: top-dose activity change, negative = inhibition, hits mostly inhibitors | AID 540256 | actives 1.2% (n = 300,000); calls by dose curve; tested in HEK293 cells; further: potency means the concentration at half of the fitted maximal effect; nearly all actives have a fitted effect of over 50% in size
Marburg entry inh: blocks Marburg virus binding to or entry into cells | Potency, µM (series often up to 37.8 µM), without a hit: top-dose activity change, negative = inhibition, usual class: inhibitors | actives 1.8% (n = 300,000) | Marburg virus pseudotyped entry inhibition, cell reporter | AID 540276; calls by dose curve; tested in HEK293 cells; further: potency means the concentration at half of the fitted maximal effect
* hit, by the source's call; i = inactive; u = inconclusive; x = not tested or not shown; ! = not active in a repeat; [ ] = dose if it differs, or a comment. Compounds with a hit are over-represented: about 6.5% of the library has one in this group of screens. On the % scale 0 is the no-effect control and ±100 the full control effect.

SMILES	FMDV antiviral	Vaccinia mCherry	HCMV inh	Vaccinia Venus	LASV entry inh	Marburg entry inh
CCCCOc1ccc(C(=O)NNC(=O)C2C3C=CC(C3)C2C(=O)O)cc1 (centres undefined)	11%	x	-60*	x	x	x
O=C(Cc1cccc2ccccc12)NCC(=O)N1CCN(Cc2cccc(C(F)(F)F)c2)CC1	u	x	-62*	x	x	x
C[C@@H]1Cc2c(O)c(O)cc(O)c2C(=O)O1	-10%	-4%	x	2%	x	x
CCCC(=O)Nc1nc(-c2ccc(Cl)s2)cs1	9%	x	105	x	x	x
O=C(NCC1(N2CCOCC2)CCCCC1)c1cnn(-c2nccc(-c3cccs3)n2)c1C1CC1	-16%	u	x	u	x	x
Cn1c(SCC(=O)N2CCCC2)nc2ccccc21	21%	i	-8	-2%	1%[46.1 µM]	11%[46.1 µM]
CCOc1ccc(C2=Nn3c(nnc3-c3ccc(OC)cc3)SC2)cc1	u	x	22	x	u	5.2µM*
CCCCN(C)CC(O)Cn1cc(/C=C/C(=O)c2ccc(Br)cc2)c2ccccc21 (centres undefined)	-19%	-5%	-107*	-18%	u	u
COc1ccc(C(=O)Oc2ccc(N(C)S(=O)(=O)c3ccccc3)cc2)cc1[N+](=O)[O-]	0%	-17%	-99*	-2%	-16%[46.1 µM]	3%[46.1 µM]
O=C(NNC(=O)c1ccccc1OCc1ccc(F)cc1)c1ccccc1O	-22%	u	-95*	u	u	u
Cc1cc(Sc2nc(N)ncc2[N+](=O)[O-])ncn1	u	-4%	-99*	0%	-11%	u
CC(N)Cc1c[nH]c2ccc(O)cc12 (centres undefined)	-17%	-11%	-6	-9%	17%	u
CCN(CC)S(=O)(=O)c1ccc(C(=O)Nc2cccc(C)c2)cc1	x	i	-26	-29%	u	4%
CC(C)C(=O)Nc1nc2cc3c(cc2s1)OCCO3	-34%	i	-9	-16%	4.5µM*	u
C[C@H](CO)N1C[C@H](C)[C@@H](CN(C)C(=O)Nc2ccccc2)Oc2ccc(NC(=O)C3CCCCC3)cc2C1=O	27%	-7%	37	-4%	x	x
N=c1n(CC(=O)c2ccc([N+](=O)[O-])cc2)c2ccccc2n1Cc1ccccc1	-15%	i	-83*	-13%	u	u
CCCSc1ccc(-c2nn(-c3ccccc3)cc2/C=C(/C#N)C(=O)N2CCOCC2)cc1	-12%	-26%	-15	-21%	u	7.1µM*
CN(C)S(=O)(=O)c1ccc(N2CCCC2)c(C(=O)Nc2ccccc2)c1	-19%	-17%	-67*	-14%	5%	7%
Cc1cccc(N=C2NC(=O)/C(=C/c3cccn3C)S2)c1C	4%	-23%	u	1%	u	8.9µM*
N=c1n(CC(=O)c2ccc([N+](=O)[O-])cc2)c2ccccc2n1Cc1ccc(Cl)cc1	-2%	x	-13	x	x	x
CC(=O)OC(C)C1C2=C(C(=O)CC1(C)O)C(=O)c1c(ccc(-c3ccc4c(c3O)C(=O)C3=C(C4=O)C(C(C)OC(C)=O)C(C)(O)CC3=O)c1O)C2=O (centres undefined)	18µM*	u	-68*	6%	-5%[46.1 µM]	-3%
C/C(=N\OCc1cccc(C(=O)O)c1)c1ccc(Cl)cc1	10µM*	i	74	-6%	u	u
O=C1c2ccccc2NC(c2ccc(-c3ccc(F)cc3)o2)N1O (centres undefined)	7%	x	-23	x	x	x
Cn1nccc1C(=O)Nc1ccn(C23CC4CC(CC(C4)C2)C3)n1	u	-26%	-81*	-20%	-30%	u
CS(=O)(=O)c1sc(C#N)c2c1C(=O)CC(c1ccccc1)C2 (centres undefined)	11µM*	x	-104*	x	x	x
SMILES	FMDV antiviral	Vaccinia mCherry	HCMV inh	Vaccinia Venus	LASV entry inh	Marburg entry inh
CCCOC(=O)c1ccc(-[n+]2c(-c3ccccc3)cc(-c3ccccc3)cc2-c2ccccc2)cc1	14µM*	-6%	-98*	u	x	x
COc1ccc2[nH]c3c(c2c1)CCN1C(=O)C(CC(=O)NCCC2=CCCCC2)C[C@H](C(=O)N2CCCCC2)[C@@]31C (some centres undefined)	-9%	10µM*	-22	u	x	0%
CCOC(=O)C1=C(C)NC(C)=C(C(=O)OCC)C1C(=O)OCC(=O)N1c2ccccc2CC1C (centres undefined)	25%	-30%	20	-6%	u	13µM*!
OC(c1ccc2c(c1)CN(Cc1cccc3nccnc13)CCO2)C1CCCCC1 (centres undefined)	0%	-15%	x	-15%	x	x
Cc1cc(C)nc(NC(=O)c2ccc(Cl)cc2Cl)n1	-17%	-16%	-14	2%	-3%[46.1 µM]	-4%[46.1 µM]
COc1ccc(S(=O)(=O)NCc2cccnc2)cc1OC	25%	i	23	-13%	-2%[46.1 µM]	5%[46.1 µM]
O=C1C(C(=O)N(c2ccccc2)C2CCCCC2)C=NC2SCCN12 (centres undefined)	x	x	x	x	x	16%
O=C(CN1C(=O)COc2ccc(S(=O)(=O)N3CCCCCC3)cc21)N1CCN(c2ccccc2)CC1	-25%	-18%	-16	-9%	-29%[46.1 µM]	-30%[46.1 µM]
CC(C)(C)c1ccc(C(=O)C2CCCN(C(=O)c3ccccn3)C2)cc1 (centres undefined)	-18%	x	-35	x	x	x
O=C(NCC1CCCO1)c1ccc2c(c1)N(Cc1ccccc1)C(=O)CS2 (centres undefined)	-18%	x	-74*	x	x	x
Cc1ccccc1CN1CCCN(Cc2ccc(Cl)cc2)S1(=O)=O	-8%	i	-60*	-22%	u	-5%[46.1 µM]
Oc1ccc(F)c2cccnc12	0%	-6%	-28	-16%	20%	u
Cc1ccc(C(=O)C=CC=Cc2ccccc2)cc1	44%	-9%	18	-5%	x	x
N#CC(C(=O)OC1CCCCC1)c1nc2ccccc2nc1N1CCOCC1 (centres undefined)	0%	-6%	-78*	3%	-10%	7%
C#CCn1c(S(=O)(=O)Cc2ccccc2Cl)nc(-c2ccccc2)c1-c1ccccc1	-17%	x	-70*	x	x	-7%
COc1ccc(CN(CCC(c2ccccc2)c2ccco2)C(=O)c2ccco2)cc1 (centres undefined)	-19%	i	-2	-7%	u	10µM*
CC(=O)N1CCN(Cc2nc3cc(NC(=O)c4cccc(Br)c4)ccc3n2C)CC1	u	i[7.34 µM]	-73*	-11%[7.34 µM]	-24%	u
CN(C)S(=O)(=O)N1CCC(N2CCN(Cc3ccc(F)cc3)C(=O)C2=O)CC1	-15%	-14%	15	0%	9%[46.1 µM]	x
O=C(CCNS(=O)(=O)c1cccc2nsnc12)Nc1ccc(F)cc1	10%	-5%	-2	-10%	19%[46.1 µM]	u
Cc1cc(C)c(C(=O)N2CCCC(N3CCN(c4ccc(F)cc4)CC3)C2)o1 (centres undefined)	u	-13%	-69*	-14%	u	u
Cc1ccc(Cl)cc1N1CCN(S(=O)(=O)c2cc3c(cc2C)NC(=O)CO3)CC1	-24%	u	u	-10%	x	x
COc1ccc(OC)c(-c2nnc3n2N=C(c2ccc(OC)c(OC)c2)CS3)c1	-11%	x	-67*	x	x	x
COc1ccccc1/C=N/NC(=O)c1ccc(NC(=O)c2ccccc2Br)cc1	-27%	-22%	-66*	-4%	3%	7%
COc1ccc(-c2cc3nc4n(c(=O)c3s2)CCCCC4)cc1	-9%	-14%	31	-4%	4%[46.1 µM]	u
Cc1cccc(C)c1NC(=O)CCS(=O)(=O)c1ccc2c(c1)CC(C)N2C(=O)C1CC1 (centres undefined)	-25%	-8%	-7	-14%	-17%[46.1 µM]	x
